High-throughput results: PubChem BioAssay, National Center for Advancing Translational Sciences (NCATS)
TexasRed fluor = Total Fluorescence Counterscreen for Inhibitors of the Interaction of Thyroid Hormone Receptor and Steroid Receptor Coregulator 2. TRb/SRC2 Texas Red total fluorescence interference. Potency, µM (doses to about 106 µM), for inactives: at the top dose fluorescence change, negative = quenching. 280,000 compounds, 0.29% hits. AID 1479, 2009; active means well fitted curve in either direction with a large enough effect; inconclusive means small, poorly fitted or top-dose-only effect
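Flags fluorescent or light-absorbing compounds by total fluorescence, S + 2P, at 555 nm excitation and 632 nm emission. Mixture: 20 nM Texas Red SRC2 peptide, 0.6 uM human TRb LBD, 1 uM T3, 5% DMSO; compound exposure 5 h at ambient temperature.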
Tau fluor cs = Counterscreen qHTS for Inhibitors of Tau Fibril Formation, Fluorescence Polarization. tau K18 P301L Alexa594 fluorescence, heparin fibrillization. Potency, µM (titrated, usually from 57.7 µM), for inactives: at the top dose activity change, negative = decrease. 280,000 compounds, 0.93% hits. AID 1463, 2008; further: nearly all actives have a fitted effect of over 55% in size
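Human K18 P301L tau (15 uM unlabeled plus 0.24 uM Alexa 594-labeled, final) in 100 mM sodium acetate pH 7 was mixed with compound and 20 uM heparin and incubated 6 hr at 37 C.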
Tau fibril FP = qHTS for Inhibitors of Tau Fibril Formation, Fluorescence Polarization; Microtubule-associated protein tau (Homo sapiens), P10636; K18 P301L tau heparin fibrillization, Alexa594 FP, 6 h; Potency, µM (doses to about 57.7 µM), for the others: top-dose activity, negative = inhibition, most hits filed as inhibitors; 280,000 compounds, 0.39% hits; AID 1468, 2008; further: nearly all actives have a fitted effect of over 55% in size
Target sequence (P10636 561-689 P618L limits assumed): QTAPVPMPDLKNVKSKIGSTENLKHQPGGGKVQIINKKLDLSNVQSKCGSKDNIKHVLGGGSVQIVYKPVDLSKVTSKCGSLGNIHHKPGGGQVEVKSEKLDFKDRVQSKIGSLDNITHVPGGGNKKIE
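Recombinant K18 P301L […], labeled with Alexa 594 at 0.24 uM over 15 uM unlabeled; heparin inducer 20 uM final; 37 C, 6 hr; FP endpoint.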
TRb SRC2 PPI = qHTS for Inhibitors of the Interaction of Thyroid Hormone Receptor and Steroid Receptor Coregulator 2. Thyroid hormone receptor beta (Homo sapiens), P10828. TRbeta-SRC2 peptide binding, fluorescence polarization; receptor liganded with 1 µM T3. Potency, µM (series often up to 106 µM), for the others: at the highest dose activity change, negative = inhibition, usual class: inhibitors. 280,000 compounds, 0.065% hits;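 further: plate controls were bound peptide for no effect and peptide without receptor for full effect; nearly all actives have a fitted effect of over 50% in size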
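Polarization signal, normalized between peptide-alone and full complex controls, measured compound effects on T3-liganded human TRb LBD (0.6 uM) binding 20 nM Texas Red SRC2 peptide after 5 hr.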
RGS12 GoLoco inh = qHTS Assay for Inhibitors of RGS12 GoLoco Motif Activity (Red Fluorophore). Guanine nucleotide-binding protein G(i) subunit alpha-1 (Homo sapiens), P63096. Gai1:RGS12 GoLoco peptide FP, rhodamine, 10 min. Potency, µM (doses to about 61.6 µM), inactives show at the highest dose activity, negative = inhibition, most hits filed as inhibitors. 230,000 compounds, 0.44% hits; active means well fitted inhibition curve with a large enough effect, not every such curve was filed as active; inactive means no such curve, though single readings can be large or run the other way; further: nearly all actives have a fitted effect of over 30% in size
Target sequence (P63096 whole entry, looked up): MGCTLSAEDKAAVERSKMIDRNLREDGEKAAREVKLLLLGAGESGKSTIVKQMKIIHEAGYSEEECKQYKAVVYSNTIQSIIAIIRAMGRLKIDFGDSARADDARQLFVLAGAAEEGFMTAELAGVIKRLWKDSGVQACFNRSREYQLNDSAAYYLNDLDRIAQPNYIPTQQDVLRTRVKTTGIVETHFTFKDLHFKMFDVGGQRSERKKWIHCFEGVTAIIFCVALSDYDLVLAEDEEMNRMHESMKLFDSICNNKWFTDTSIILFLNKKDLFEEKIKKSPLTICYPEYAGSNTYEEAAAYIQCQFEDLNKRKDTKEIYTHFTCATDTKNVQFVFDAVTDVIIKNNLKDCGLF
Tau fibril ThT = qHTS for Inhibitors of Tau Fibril Formation, Thioflavin T Binding; recombinant tau K18 P301L, heparin-induced fibrillization, ThT fluorescence; Potency, µM (highest dose often 57.4 µM), inactives show at the highest dose activity, negative = inhibition, usual class: inhibitors; 270,000 compounds, 2.1% hits; AID 1460, 2008; further: nearly all actives have a fitted effect of over 55% in size
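ThT emission at 510 nm, taken 1 hr after adding 30 uM dye, quantifies aggregates formed when 20 uM heparin acts on human tau K18 P301L for 6 hr at 37 C.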
* marks the source's active call; other numbers are inactive results; u = inconclusive; x = not tested or not shown; ! = not confirmed by another sample; [ ] = another dose, or the depositor's remark. In the library only some 3.2% were active in any assay of this set; here they are far more common. Unless noted, the call rests on the fitted dose curve; in most records, active means well fitted curve in the direction sought with a large enough effect; inconclusive means small, poorly fitted or top-dose-only effect, or another doubt; inactive means no such curve, though single readings can be large; an effect the other way counts as inactive or inconclusive. Unless noted, on the % scale 0 is the no-effect control and ±100 the full control effect; potency means the concentration at half of the fitted maximal effect.

SMILES	TexasRed fluor	Tau fluor cs	Tau fibril FP	TRb SRC2 PPI	RGS12 GoLoco inh	Tau fibril ThT
CC[C@H](C)[C@H](NC(=O)[C@H](Cc1ccc(O)cc1)NC(=O)[C@H](Cc1cnc[nH]1)NC(=O)[C@H](CCCNC(=N)N)NC(=O)[C@H](CC(C)C)NC(=O)[C@H](C)NC(=O)[C@H](CO)NC(=O)[C@H](Cc1ccc(O)cc1)NC(=O)[C@H](Cc1ccc(O)cc1)NC(=O)[C@H](CCCNC(=N)N)NC(=O)[C@H](C)NC(=O)[C@H](CCSC)NC(=O)[C@H](CC(=O)O)NC(=O)[C@H](CCC(=O)O)NC(=O)[C@H](C)NC(=O)[C@@H]1CCCN1)C(=O)N[C@@H](CC(N)=O)C(=O)N[C@@H](CC(C)C)C(=O)N[C@H](C(=O)N[C@H](C(=O)N[C@@H](CCCNC(=N)N)C(=O)N[C@@H](CCC(N)=O)C(=O)N[C@@H](CCCNC(=N)N)C(=O)N[C@@H](Cc1ccc(O)cc1)C(N)=O)[C@@H](C)O)[C@@H](C)CC	-4%	x	x	1%	x	x
CCCCCCCCCCCCCCCCCCN	1%[201 µM]	x	x	4%[201 µM]	x	x
COc1ccc(C2=C(C)C(=O)N(Cc3ccc(C(=O)NCc4cccc(C)c4)cc3)S2(=O)=O)cc1	158µM*[quencher]	-19%	-4%	-24%	x	-4%
Cc1oc2c(cc(NS(=O)(=O)c3ccc(Cl)cc3)c3ccccc32)c1C(=O)OCc1ccccc1	-2%	u	4%	6%	x	-2%
COC(=O)c1c(NC(=O)CCCOc2cccc(C)c2)sc2c1CCC2	6%	-18%	-9%	4%	x	u
CC1=NN(C(N)=S)C(=O)C1N=Nc1ccc(O)cc1 (stereo not drawn)	-7%	-17%	-10%	-5%	23%	13µM*
Cc1ccccc1Nc1c(-c2c[nH]c3ccccc23)nc2ccc(Cl)cn12	-3%	u	u	3%	x	-17%
CCCCc1[nH]nc2c1C1(C(=O)N(CC)c3ccccc31)C(C#N)=C(N)O2 (stereo not drawn)	-2%	-12%	0%	-2%	-9%	-9%
NS(=O)(=O)c1ccc(N/N=C/c2ccccn2)c([N+](=O)[O-])c1	-4%	1%	10%	-5%	0%	u
COC(=O)c1ccc(C(NC(=O)OCc2ccccc2)/C(=C/[C@@H](C)C(=O)NCc2nc3ccccc3s2)c2cccnc2)cc1 (stereo partly drawn)	-2%	-19%	u	-5%	5%	-15%
COC(=O)c1cc2c(-c3ccccc3)c(C)c3ccccn3c-2c1C(=O)OC	1%	u	15%	-10%	37%	16µM*
C/C(=N\NC(=O)CNc1cccc(C(F)(F)F)c1)c1cccs1	-1%	-20%	-7%	-4%	3%	-14%
CC(C)CNC1=CC(=O)CC(c2ccco2)C1 (stereo not drawn)	-16%	-21%	u	-6%	-3%	28µM*
CSc1nc2cc(Oc3cccc(Cl)c3Cl)c(Cl)cc2[nH]1	3%	u	13µM*	1%	-2%	u
O=C(Nc1ccc(C(=O)OCc2cc(=O)n3c4c(sc3n2)CCCC4)cc1)c1ccc(F)cc1	1%	-23%	-9%	5%	x	18%
Cc1cn2c(=O)c(S(=O)(=O)NCc3ccccc3Cl)c(C)nc2s1	-2%	-6%	-1%	-4%	x	1%
O=C(/C=C/c1cccs1)Nc1ccncc1	-3%[53 µM]	2%	-2%	-10%[53 µM]	13%	10%
O=[N+]([O-])c1ccc2c(c1)Cc1ccccc1-2	-6%[201 µM]	x	x	5%[201 µM]	x	x
COc1cc2ncnc(Nc3cccc(Cl)c3)c2cc1OC	-14%	u	u	11%	2µM*!	u
O=c1c2c([nH]c3ccc(Br)cc13)CCCC2	1%	1%	1%	-1%	-3%	-2%
CC1(C)C(=O)Nc2ccccc2N1C(=O)CSc1nc(-c2ccccc2)cs1	32µM*[quencher]	5%	1%	-8%[53 µM]	18%	6%
Cc1c(CBr)[n+](=O)c2c(n1[O-])C(Br)CCC2Br (stereo not drawn)	-1%	-28%	u	0%	-16%	25µM*
O=C(NCCc1ccccc1)c1ccc(Nc2nc3ccccc3n3nnnc23)cc1	-1%	-14%	u	-7%	x	-2%
Cc1ccc(NC(=O)CSCn2nnc3c(=O)[nH]c(Cc4ccc(F)cc4)nc32)c(C)c1	0.32µM*[quencher]	-15%	-7%	-8%	x	-12%
Nc1cc(Cl)c(O)c(Cl)c1	u	x	x	-13%[201 µM]	x	x
SMILES	TexasRed fluor	Tau fluor cs	Tau fibril FP	TRb SRC2 PPI	RGS12 GoLoco inh	Tau fibril ThT
Cc1cccc(NC(=O)CSc2nc(N)cc(N)n2)c1	0%	-3%	-9%	13%	9%	-2%
O=C(NCc1cccs1)c1ccc2c(c1)sc1nc(-c3ccccc3)cn12	u	1%	-7%	-5%	x	1%
Cc1ccc(C)c(CSc2nc3ccncc3n2CC(=O)Nc2ccc(N(C)C)cc2)c1	1%	10µM*[quencher]	u	1%	x	u
CCCCN(CCO)CCCC	-2%	x	x	4%	16µM*	x
CCc1ccc(NC(=O)CC2C(=O)N(c3ccc(Cl)cc3)C(=O)N2Cc2ccco2)cc1 (stereo not drawn)	-3%	u	u	6%	x	-3%
CCOC(=O)C(C(=O)OCC)C(C(=O)OCC)N1CCOCC1 (stereo not drawn)	1%	3%	0%	-21%	14µM*	u
N#C/C(=C\c1ccc(-c2cccc([N+](=O)[O-])c2)o1)C(=O)Nc1nc(-c2cccs2)cs1	-4%	u	15%	4%	25%	2µM*
O=C(CC1Nc2ccccc2NC1=O)Nc1cc(Cl)cc(Cl)c1 (stereo not drawn)	-4%	14µM*[quencher]	8%	1%	-29%	u
COC(=O)c1ccc(C(NC(=O)OCc2ccccc2)/C(I)=C/[C@@H](C)C(=O)Nc2ccccc2)cc1 (stereo partly drawn)	-3%	u	-3%	0%	4%	u
Nc1nc(SCc2ccccc2Cl)cc(C(=O)O)n1	x	x	x	x	-2%[14.2 µM]	x
Cc1nnc(NC(=O)CSc2nccn2-c2cccc(Cl)c2)s1	-2%	1%	-4%	2%	x	1%
CCSC[C@H](NC(=O)[C@H](C)NC(=O)[C@@H](N)Cc1ccc(O)cc1)C(=O)N[C@@H](CC(=O)O)C(=O)N[C@H](C(=O)N[C@@H](C)C(=O)N[C@H](C(=O)N[C@@H](CSCC)C(=O)N[C@H](C(=O)N[C@H](C(=O)N[C@@H](Cc1cnc[nH]1)C(=O)N[C@@H](CCCNC(=N)N)C(=O)N[C@@H](CC(C)C)C(=O)N[C@@H](C)C(=O)NCC(=O)N[C@@H](CC(C)C)C(=O)N[C@@H](CC(C)C)C(=O)N[C@@H](CO)C(=O)N[C@@H](CCCNC(=N)N)C(=O)N[C@@H](CO)C(=O)NCC(=O)NCC(=O)N[C@H](C(=O)N[C@H](C(=O)N[C@@H](CCCCN)C(=O)N[C@@H](CC(N)=O)C(=O)N[C@@H](CC(N)=O)C(=O)N[C@@H](Cc1ccccc1)C(=O)N[C@H](C(=O)N1CCC[C@H]1C(=O)N[C@H](C(=O)N[C@@H](CC(N)=O)C(=O)N[C@H](C(=O)NCC(=O)N[C@@H](CO)C(=O)N[C@@H](CCCCN)C(=O)N[C@@H](C)C(=O)N[C@@H](Cc1ccccc1)C(N)=O)C(C)C)[C@@H](C)O)C(C)C)C(C)C)C(C)C)[C@@H](C)O)C(C)C)[C@@H](C)O)[C@@H](C)O	1%	x	x	-7%	x	x
NS(=O)(=O)c1ccc(NC(=O)COC(=O)c2cn(-c3ccccc3)nc2-c2ccc(F)cc2)cc1	1%	u	13µM*	-6%	9%	0%
Cc1cc(C)c(C#N)c(=N)o1	-2%	-12%	-17%	-1%	22µM*	u
CSC(SC)=C(C#N)C(=O)c1ccccc1	-3%	-19%	14µM*	-8%	-5%	20µM*
CC(C)CC(=O)Nc1ncc([N+](=O)[O-])s1	-8%	-12%	-9%	2%	5%	x
